Where “and” joins values, the source holds several entries; their conditions need not be identical. Equal values may be shown once. Inconclusive results are not listed. Entries that show only a call come without a potency. Calls of active or inactive are those of the source. The call rests on the fitted dose curve; in most records, active means well fitted curve in the direction sought with a large enough effect; inconclusive means small, poorly fitted or top-dose-only effect, or another doubt; inactive means no such curve, though single readings can be large; an effect the other way counts as inactive or inconclusive.
biological target: Voltage-gated inwardly rectifying potassium channel KCNH2 (Homo sapiens) (UniProt Q12809); assay: qHTS Assay for Small Molecule Inhibitors of the Human hERG Channel Activity (AID 588834); details: U2OS BacMam hERG, FluxOR thallium flux fluorescence; series mostly up to 46.1 µM;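 further: lower thallium flux fluorescence means stronger hERG block; nearly all actives have a fitted effect of over 50% in size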
Outline: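 Thallium-flux (FluxOR) read-out on FDSS: fluorescence read 10 s before and 2 min after stimulation buffer. hERG-BacMam-transduced U2OS cells, compound exposure about 10 min. AC50 by standard Hill equation.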
Potency means the concentration at half of the fitted maximal effect.

Sequence of Voltage-gated inwardly rectifying potassium channel KCNH2 (Homo sapiens) (Q12809 whole entry, looked up): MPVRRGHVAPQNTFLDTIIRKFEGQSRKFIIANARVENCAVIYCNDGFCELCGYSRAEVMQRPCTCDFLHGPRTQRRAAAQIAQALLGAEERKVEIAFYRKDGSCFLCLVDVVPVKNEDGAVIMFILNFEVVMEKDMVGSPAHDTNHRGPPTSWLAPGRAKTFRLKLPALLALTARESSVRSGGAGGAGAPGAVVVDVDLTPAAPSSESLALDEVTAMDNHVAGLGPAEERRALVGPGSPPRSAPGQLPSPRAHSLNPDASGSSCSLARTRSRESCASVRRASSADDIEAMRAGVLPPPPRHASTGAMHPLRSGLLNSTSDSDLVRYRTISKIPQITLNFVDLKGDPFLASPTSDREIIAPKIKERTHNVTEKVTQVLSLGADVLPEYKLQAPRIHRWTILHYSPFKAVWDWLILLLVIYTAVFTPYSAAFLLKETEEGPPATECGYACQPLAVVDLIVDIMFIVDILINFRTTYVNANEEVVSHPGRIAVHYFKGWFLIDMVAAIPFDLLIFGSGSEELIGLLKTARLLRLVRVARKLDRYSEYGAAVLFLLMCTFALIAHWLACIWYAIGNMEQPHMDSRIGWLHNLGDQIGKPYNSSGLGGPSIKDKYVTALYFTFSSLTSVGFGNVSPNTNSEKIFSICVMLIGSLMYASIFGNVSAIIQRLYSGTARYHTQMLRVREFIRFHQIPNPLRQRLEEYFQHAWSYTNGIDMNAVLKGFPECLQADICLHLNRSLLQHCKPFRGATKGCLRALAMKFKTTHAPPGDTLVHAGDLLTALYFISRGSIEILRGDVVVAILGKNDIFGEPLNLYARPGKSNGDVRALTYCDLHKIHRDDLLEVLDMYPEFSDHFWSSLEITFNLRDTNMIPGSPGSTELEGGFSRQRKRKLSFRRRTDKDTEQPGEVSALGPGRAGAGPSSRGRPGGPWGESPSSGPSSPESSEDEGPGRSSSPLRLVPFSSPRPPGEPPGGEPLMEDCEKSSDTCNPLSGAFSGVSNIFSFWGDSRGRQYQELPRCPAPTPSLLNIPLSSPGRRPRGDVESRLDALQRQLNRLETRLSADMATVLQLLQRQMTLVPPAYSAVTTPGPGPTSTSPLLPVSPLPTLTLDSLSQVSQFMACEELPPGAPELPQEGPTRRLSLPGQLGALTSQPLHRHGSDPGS

Compound	Potency
NS(=O)(=O)c1cc2c(cc1Cl)NC(C(Cl)Cl)NS2(=O)=O (configuration not stated)	inactive
C[C@@H]1CN(c2c(F)c(N)c3c(=O)c(C(=O)O)cn(C4CC4)c3c2F)C[C@H](C)N1	inactive
CC(C)C1CCC(C(=O)N[C@H](Cc2ccccc2)C(=O)O)CC1 (some centres not stated)	inactive
OC(Cn1cncn1)(Cn1cncn1)c1ccc(F)cc1F	inactive
Cc1ccnc2c1NC(=O)c1cccnc1N2C1CC1	inactive
CN(C)c1ccc(C(=C2C=CC(=[N+](C)C)C=C2)c2ccc(N(C)C)cc2)cc1	10 µM (active) and 12.6 µM (active)
O=C(O)c1cc(=O)[nH]c(=O)[nH]1	inactive
CO[C@@H]1[C@@H](OC(N)=O)[C@@H](O)[C@H](Oc2ccc3c(O)c(NC(=O)c4ccc(O)c(CC=C(C)C)c4)c(=O)oc3c2C)OC1(C)C	inactive
CC1=NN(c2ccccc2)C(=O)C1	inactive
Cc1nnc(NS(=O)(=O)c2ccc(N)cc2)s1	inactive
COC(c1ccccc1)(c1ccccc1)[C@H](Oc1nc(C)cc(C)n1)C(=O)O	inactive
CS(=O)(=O)c1ccc([C@@H](O)[C@@H](CO)NC(=O)C(Cl)Cl)cc1	inactive
C[C@@H](CN1CC(=O)NC(=O)C1)N1CC(=O)NC(=O)C1	inactive
COc1ccc2cc3[n+](cc2c1OC)CCc1cc2c(cc1-3)OCO2	inactive
Nc1nc(F)nc2c1ncn2[C@@H]1O[C@H](CO)[C@@H](O)[C@@H]1O	inactive
CCc1cc(C(N)=S)ccn1	inactive
CCN[C@H]1C[C@H](C)S(=O)(=O)c2sc(S(N)(=O)=O)cc21	inactive
CCC(=O)O[C@]1(C(=O)CCl)[C@@H](C)C[C@H]2[C@@H]3CCC4=CC(=O)C=C[C@]4(C)[C@@]3(F)[C@@H](O)C[C@@]21C	inactive
CC(=O)[C@H]1CC[C@H]2[C@@H]3CC=C4C[C@@H](O)CC[C@]4(C)[C@H]3CC[C@]12C	inactive
CO[C@@]12[C@H](COC(N)=O)C3=C(C(=O)C(C)=C(N)C3=O)N1C[C@@H]1N[C@@H]12	inactive
CCC(=O)O[C@]1(C(=O)SCF)[C@H](C)C[C@H]2[C@@H]3C[C@H](F)C4=CC(=O)C=C[C@]4(C)[C@@]3(F)[C@@H](O)C[C@@]21C	inactive
C[C@]12C=CC(=O)C=C1CC[C@@H]1[C@@H]2C(=O)C[C@@]2(C)[C@H]1CC[C@]2(O)C(=O)CO	inactive
Cn1c(=O)c2c(ncn2CC(O)CO)n(C)c1=O (configuration not stated)	inactive
CN(C)CCc1c[nH]c2ccc(C[C@H]3COC(=O)N3)cc12	inactive
Cc1ncc([N+](=O)[O-])n1CCO	inactive
COc1ccccc1OCC(O)COC(N)=O (configuration not stated)	inactive
CC(C)(C)NC(=O)[C@H]1CC[C@H]2[C@@H]3CC[C@H]4NC(=O)C=C[C@]4(C)[C@H]3CC[C@]12C	inactive
Cc1onc(-c2ccccc2Cl)c1C(=O)N[C@@H]1C(=O)N2[C@@H]1SC(C)(C)[C@@H]2C(=O)O	inactive
S=P(N1CC1)(N1CC1)N1CC1	inactive
CC(=O)CC(c1ccccc1)c1c(O)c2ccccc2oc1=O (configuration not stated)	inactive

biological target: Luciferin 4-monooxygenase (Photinus pyralis) (UniProt P08659); assay: Biochemical firefly luciferase enzyme assay for NPC (AID 624030); further: nearly all actives have a fitted effect of over 70% in size; details: purified P. pyralis luciferase, luminescence, 5 min; series mostly up to 58.6 µM
Outline: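 Purified P. pyralis luciferase at 10 nM in 50 mM Tris Acetate (final), luminescence read within 5 minutes of enzyme addition to compounds. Activity normalised to PTC124 versus DMSO; concentration-response curves classed by r2, magnitude and activity.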

Sequence of Luciferin 4-monooxygenase (Photinus pyralis) (P08659 whole entry, looked up): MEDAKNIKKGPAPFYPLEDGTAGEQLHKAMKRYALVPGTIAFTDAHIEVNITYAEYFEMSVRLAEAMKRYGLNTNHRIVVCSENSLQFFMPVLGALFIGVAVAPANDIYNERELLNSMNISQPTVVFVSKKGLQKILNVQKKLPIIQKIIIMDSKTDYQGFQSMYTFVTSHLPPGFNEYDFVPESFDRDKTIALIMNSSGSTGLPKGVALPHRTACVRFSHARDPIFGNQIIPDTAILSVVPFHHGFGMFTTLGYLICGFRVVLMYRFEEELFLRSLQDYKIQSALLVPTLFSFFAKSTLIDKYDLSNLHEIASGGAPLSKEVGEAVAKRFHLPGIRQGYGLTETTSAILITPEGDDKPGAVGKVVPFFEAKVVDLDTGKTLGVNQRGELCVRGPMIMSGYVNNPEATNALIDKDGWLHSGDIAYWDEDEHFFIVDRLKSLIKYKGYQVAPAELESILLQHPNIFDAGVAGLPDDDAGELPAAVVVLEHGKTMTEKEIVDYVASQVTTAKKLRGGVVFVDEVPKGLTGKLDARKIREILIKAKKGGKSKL

Compound	Potency
NNC(=O)c1ccncc1	inactive
OC(Cn1cncn1)(Cn1cncn1)c1ccc(F)cc1F	inactive
Cc1ccnc2c1NC(=O)c1cccnc1N2C1CC1	inactive
CN(C)c1ccc(C(=C2C=CC(=[N+](C)C)C=C2)c2ccc(N(C)C)cc2)cc1	12.8 µM (active)
O=C(O)c1cc(=O)[nH]c(=O)[nH]1	inactive
CC1=NN(c2ccccc2)C(=O)C1	inactive
O=C(N[C@H](CO)[C@H](O)c1ccc([N+](=O)[O-])cc1)C(Cl)Cl	inactive
Cc1nnc(NS(=O)(=O)c2ccc(N)cc2)s1	inactive
COc1ccc2cc3[n+](cc2c1OC)CCc1cc2c(cc1-3)OCO2	inactive
CCc1cc(C(N)=S)ccn1	inactive
N=C(N)c1ccc(OCCCCCOc2ccc(C(=N)N)cc2)cc1	inactive
C[C@]12C=CC(=O)C=C1CC[C@@H]1[C@@H]2C(=O)C[C@@]2(C)[C@H]1CC[C@]2(O)C(=O)CO	inactive
Cc1ncc([N+](=O)[O-])n1CCO	inactive
S=P(N1CC1)(N1CC1)N1CC1	inactive
CC(=O)CC(c1ccccc1)c1c(O)c2ccccc2oc1=O (configuration not stated)	inactive

tested on: not listed separately; assay: S16 Schwann cell viability assay (CellTiter-Glo assay) (AID 624031); details: S16 rat Schwann cells viability, 24 h; series mostly up to 57.5 µM; further: nearly all actives have a fitted effect of over 70% in size
Outline: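 This viability control uses native rat S16 Schwann cells grown in DMEM plus 10% FBS. After a 24 h compound treatment at 37 °C, CellTiter-Glo luminescence reports ATP content, scaled against DMSO-treated and cell-free wells.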

Compound	Potency
OC(Cn1cncn1)(Cn1cncn1)c1ccc(F)cc1F	inactive
Cc1ccnc2c1NC(=O)c1cccnc1N2C1CC1	inactive
CN(C)c1ccc(C(=C2C=CC(=[N+](C)C)C=C2)c2ccc(N(C)C)cc2)cc1	9.07 µM (active)
O=C(O)c1cc(=O)[nH]c(=O)[nH]1	inactive
CC1=NN(c2ccccc2)C(=O)C1	inactive
Cc1nnc(NS(=O)(=O)c2ccc(N)cc2)s1	inactive
COc1ccc2cc3[n+](cc2c1OC)CCc1cc2c(cc1-3)OCO2	inactive
N=C(N)c1ccc(OCCCCCOc2ccc(C(=N)N)cc2)cc1	inactive
Cc1cc(NS(=O)(=O)c2ccc(N)cc2)no1	inactive
C[C@]12C=CC(=O)C=C1CC[C@@H]1[C@@H]2C(=O)C[C@@]2(C)[C@H]1CC[C@]2(O)C(=O)CO	inactive
Cc1ncc([N+](=O)[O-])n1CCO	inactive
S=P(N1CC1)(N1CC1)N1CC1	inactive
